# Most compounds without a hit are left out; they make up all but 2.4% or so of the library.
# D2 ag-1: human D2 receptor agonism in beta-arrestin assay. DiscoveRx PathHunter D2 beta-arrestin, luminescence, 90 min; 100% = 57 uM dopamine signal. hit rate 0.084% among 360,000. activation, % (test concentration not listed). P14416; in the data active = activation above about 40%; inconclusive = between about 15% and that limit
# Target sequence (P14416 whole entry, looked up): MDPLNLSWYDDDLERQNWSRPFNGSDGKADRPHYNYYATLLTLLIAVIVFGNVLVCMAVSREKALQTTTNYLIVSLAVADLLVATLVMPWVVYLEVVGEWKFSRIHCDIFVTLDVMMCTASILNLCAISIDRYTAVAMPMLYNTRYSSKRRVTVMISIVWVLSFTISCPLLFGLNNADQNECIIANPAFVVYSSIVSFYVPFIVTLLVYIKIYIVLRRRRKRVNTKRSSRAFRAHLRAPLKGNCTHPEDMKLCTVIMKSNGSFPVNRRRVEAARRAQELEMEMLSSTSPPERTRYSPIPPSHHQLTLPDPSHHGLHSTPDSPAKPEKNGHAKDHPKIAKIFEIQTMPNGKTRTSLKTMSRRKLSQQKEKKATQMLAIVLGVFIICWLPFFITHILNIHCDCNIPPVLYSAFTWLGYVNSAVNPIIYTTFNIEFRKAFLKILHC
#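 DiscoveRx PathHunter D2 beta-arrestin cells (2,100/well) attached overnight, then compound-stimulated 90 min at 37 C in HBSS/10 mM HEPES/0.1% Tween-20 buffer; beta-galactosidase complementation read by luminescence after 1 h at ambient temperature. Dopamine 57 uM final (EC100) as control.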
# D2 PAM-1: D2 dopamine receptor (human) potentiation; potentiation, % at 10 µM; P14416; HEK293 T-REx D2, calcium flux, EC20 dopamine potentiation; hit rate 0.34% among 340,000;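 active = potentiation over 3 SD above the plate norm, cut at about 30% in these data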; note: 0% is about no effect
#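 Tetracycline-induced Hek293 Trex D2 cells, force-coupled to calcium, loaded with no-wash calcium dye. Compound added with 180 s kinetic read for agonism, then EC20 dopamine and a further 180 s read for potentiation.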
# D2 antag: D2 dopamine receptor (human) antagonism | inhibition, % at 10 µM | HEK293 TREx D2 cells, calcium flux, dopamine EC80 | hit rate 2% among 340,000; in the data active = inhibition above about 30%; inactive = below that, where a call was filed; note: 0% is about no effect
#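 Tetracycline-induced HEK293 T-REx cells expressing D2 force-coupled to calcium signalling were dye-loaded, exposed to compound for 180 s, then challenged with an EC80 of dopamine; calcium flux was followed kinetically for a further 180 s.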
# D2 PAM-2: positive allosteric modulators of human D2 dopamine receptor | P14416 | DiscoveRx D2 beta-arrestin cells, luminescence, 90 min; 100% = 57 uM dopamine signal | potentiation, % (concentration not given with the values) | hit rate 0.23% among 360,000; in the data active = potentiation above about 50%; inconclusive = mostly about 30% to 49%
#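 PathHunter D2 cells, attached overnight at 37 deg C, received compound in DMSO plus dopamine at EC20 (50 nM final) for 90 min at 37 deg C. Beta-arrestin recruitment was read as luminescence after 1 h with detection reagent at ambient temperature.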
# D2 ag-2: activates the human D2 dopamine receptor | activation, % at 2 µM | HEK293 T-REx D2 cells, calcium flux agonist mode | hit rate 0.53% among 340,000;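 active = activation over 3 SD above normal in the single-dose calcium agonist read, cut at about 30% in these data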; note: 0% is about no effect
#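 Agonism scored from kinetic calcium signal (1 read/sec, 180 s) following compound pin transfer, after a 10 s baseline. Cells: HEK293 Trex line expressing inducible D2 receptor coupled to calcium, dye-loaded after overnight culture at 30 C.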
# D3 ag: confirmation of human D3 dopamine receptor agonists, beta-arrestin. hit rate 4% among 2,300. DiscoveRx D3 beta-arrestin cells, luminescence, 90 min. shares compounds with D2 ag-2. AID 720506. Potency, µM (top dose mostly 76.9 µM), without a hit: top-dose activation, most hits filed as activators;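 note: potency is the fitted concentration of half-maximal effect; 100% = dopamine control response; nearly all actives have a fitted effect of over 70% in size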
# D2 ag-3: counter-screen for D3 agonists: human D2 dopamine receptor agonism; shares compounds with D2 ag-2; DiscoveRx PathHunter D2 beta-arrestin, luminescence, 90 min; response scale: percent relative to full dopamine signal; Potency, µM (doses to about 76.9 µM), without a hit: at the highest dose activation, usual class: activators; hit rate 5.9% among 2,300; note: potency is the fitted concentration of half-maximal effect; % of control where 0% means no effect; nearly all actives have a fitted effect of over 70% in size
# Numbers without * were called inactive; ? = inconclusive; . = not tested or not shown. Unless noted, calls come from the whole dose curve; as a rule, active = well fitted activation curve with a large enough effect; inconclusive = small, poorly fitted or top-dose-only effect; inactive = flat fitted curve, though single readings scatter.
SMILES,D2 ag-1,D2 PAM-1,D2 antag,D2 PAM-2,D2 ag-2,D3 ag,D2 ag-3
CSCCCN1CC[C@@H](N2CCN(c3ccccc3F)CC2)[C@H](O)C1,?,-21.5,79.4*,7.7,75.5*,19.3%,?
CCOC(=O)Cc1csc(NC(=O)CN2CCOCC2)n1,0.7,2.9,9.2,-4.1,-0.2,-5.7%,0.1%
O=C(Nc1ccc(-c2nc3ccccc3o2)cc1)c1cc(-n2cnnc2)ccc1Cl,1.6,9.5,7.5,18.8,0.3,?,5.7%
COc1cc(C=O)ccc1OCCSc1ccc(C)cc1,1.1,-1.4,-4.3,-2.4,-0.7,.,.
C/C=C(\C)CN1CCN(c2ccccc2F)CC1,10.7,-11.0,65.4*,-8.7,38.0*,2.7%,19.1%
Cc1ccc(C)c(CN2C(=O)CSc3ccc(C(=O)NCc4ccc(F)cc4)cc32)c1,.,22.6,.,.,0.8,.,.
CCC(C)n1c(NC(=O)c2ccccc2)c(C#N)c2nc3ccccc3nc21 (stereo not given),-5.5,-7.4,-5.5,-11.2,-0.1,.,.
COc1cc(NCCCC(C)N)c2ncccc2c1 (stereo not given),6.0,9.2,2.3,4.3,-3.0,.,.
Fc1ccc2c(c1)Sc1ccc(Cl)cc1CC2N1CCN(CCC2OCCO2)CC1 (stereo not given),-7.9,.,.,-24.7,.,.,.
COc1cc(NC(=O)C2CCN(c3nc4ccccc4nc3C(F)(F)F)CC2)cc(OC)c1,.,-1.6,.,.,0.6,.,.
Nc1ncnc2c1ncn2C1OC(C(=O)NC2CC2)C(O)C1O (stereo not given),1.0,19.6,5.7,-4.9,-0.4,2.1%,-6.7%
O=C(NCC(c1ccc2c(c1)OCO2)N1CCOCC1)c1ccc(F)cc1 (stereo not given),.,-22.5,.,.,.,.,.
CCOC(=O)NC(=O)CSc1nc(-c2ccc(C)c(C)c2)cn1-c1ccccc1,-0.8,9.3,8.1,15.5,-1.1,8.0%,6.4%
Cc1ccc(CSc2nc3ccc(NC(=O)COc4ccccc4)cc3s2)cc1,.,12.8,.,.,1.3,.,.
COc1ccccc1NC(=O)c1cc([N+](=O)[O-])ccc1NCCN1C(=O)CCC1=O,-3.5,-24.3,-7.9,-5.2,46.9*,-6.1%,-9.0%
CCCC(c1nnnn1Cc1ccc(F)cc1)N1CCN(C2CCCCC2)CC1 (stereo not given),-0.5,3.4,-12.3,-21.1,-1.0,.,.
Cc1cc(=O)n2nc(N3CCC(C(=O)NCCc4ccc(Cl)cc4)CC3)sc2n1,0.5,-11.8,-20.3,-3.4,43.3*,9.8%,6.2%
CC(CNC(=O)Cn1ncc2c3ccccc3n(Cc3cccc(Cl)c3)c2c1=O)c1ccccc1 (stereo not given),.,4.4,.,.,1.7,.,.
CCN1CCc2nc(N)sc2C1,6.1,-14.5,34.7*,5.2,68.1*,22.4%,16.4%
CCc1ccc(CN(Cc2ccco2)c2cnc(S(C)(=O)=O)nc2C(=O)Nc2c(C)cccc2C)cc1,.,-1.0,.,.,3.1,.,.
COc1ccc(CNC(=O)Cn2ccc3cc(S(=O)(=O)N4CCCCC4)ccc32)cc1OC,.,-6.6,.,.,-0.5,.,.
Cc1ccc2occ(CN3CCN(c4ccccc4)CC3)c(=O)c2c1,12.7,.,67.4*,-2.0,12.9,-4.8%,24.6%
NC(=O)CN1CCN(c2ccccc2F)CC1,0.2,-8.1,25.7,-20.6,1.1,.,.
C/C=C(\C)CN1CCN(c2ccccc2)CC1,13.3,-20.8,74.8*,-10.1,79.1*,1.9%,24.8%
CCn1c(SCc2ccc([N+](=O)[O-])cc2)nnc1C(C)NC(=O)c1ccc(C)cc1 (stereo not given),-1.5,-5.2,-5.5,-6.5,-0.5,.,.
SMILES,D2 ag-1,D2 PAM-1,D2 antag,D2 PAM-2,D2 ag-2,D3 ag,D2 ag-3
Fc1ccccc1N1CCN(Cc2cccnc2)CC1,?,-21.3,67.7*,1.4,73.4*,?,?
CC1=C(C(=O)NCc2cccc(Br)c2)C2(CCCCC2)OC1=O,.,0.1,.,.,0.4,.,.
CCc1nnc(NC(=O)c2ccc3c(=O)n4c(nc3c2)CCCCC4)s1,-0.6,1.0,-3.8,2.3,5.8,-10.1%,-3.8%
Cc1ccc(CCNC(=O)CN(c2ccc(C(C)C)cc2)S(=O)(=O)c2c(C)nn(C)c2C)cc1,.,-4.5,.,.,0.3,.,.
O=S1(=O)c2ccccc2N(Cc2cccc(F)c2)c2ccccc21,.,-8.3,.,.,-0.5,.,.
CCCN(CCC)CCNC(=O)c1cc2c(-c3ccccc3F)nn(C)c2s1,66.7*,-15.5,41.5*,?,42.6*,-3.0%,?
OCC1(Cc2ccc(Cl)cc2)CCN(CCCc2ccccc2)CC1,40.6*,-10.5,69.1*,-0.1,77.6*,-4.6%,?
Cc1ccc(NC(=O)C(Cc2ccccc2)n2cccc2)c(C)c1 (stereo not given),.,-8.2,.,.,1.4,.,.
CCn1cc(C(=O)N2CCN(Cc3ccc4c(c3)OCO4)CC2)c(=O)c2ccc(C)nc21,5.7,-24.4,13.2,-15.3,68.0*,3.7%,11.9%
CN(CC(=O)Nc1ccccc1Br)C(=O)c1ccc2c(=O)n3c(nc2c1)CCC3,0.0,-10.3,24.1,0.6,0.2,-1.9%,-7.2%
CN(C)CCOC(c1ccccc1)c1ccccc1 (tested in a mixture with another compound),-6.9,6.6,-9.9,-14.8,-3.0,.,.
COc1ccc(N=C(N)SCc2ccccn2)cc1,-1.5,-7.1,44.6*,-8.6,33.0*,3.1%,-7.4%
OC(COc1ccc(Cl)cc1)CN1CCN(c2ccccc2)CC1 (stereo not given),1.9,-25.1,71.4*,-16.1,19.4,?,2.4%
COc1cc(CC(=O)Nc2ccc3nc(C)sc3c2)cc(OC)c1OC,-1.5,1.0,-10.6,-5.3,55.9*,2.3%,0.6%
COc1ccc(CCNC(=O)CSc2cn(Cc3cccc(C)c3)c3ccccc23)cc1OC,-1.9,-15.1,-5.2,-3.7,57.9*,-8.1%,0.6%
O=c1nc2ccccc2c2n1CC(CN1CCN(c3ccccc3F)CC1)N2 (stereo not given),2.1,-14.2,16.1,-20.6,28.9,-3.1%,8.5%
CC1=C(C(=O)Nc2ccccc2)C(c2ccncc2)n2nc(SCc3ccccc3Cl)nc2N1 (stereo not given),.,-3.2,.,.,.,.,.
O=C(CN1CCN(c2ccccn2)CC1)Nc1nc2ccccc2s1,6.4,9.5,-7.5,5.8,-0.5,.,.
